FLuc counter – qHTS profiling assay for firefly luciferase inhibitor/activator using purifed enzyme and Km concentrations of substrates (counterscreen for miR-21 project); Luciferin 4-monooxygenase (Photinus pyralis), P08659; purified FLuc, Km substrates, luminescence inhibition; Potency, µM (series often up to 57.5 µM), for the others: at the highest dose activity change, negative = inhibition, usual class: inhibitors; actives 6.9% (n = 360,000); AID 588342, 2011;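 further: plate controls were vehicle for no effect and reference inhibitor for full effect; nearly all actives have a fitted effect of over 55% in size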
Target sequence (P08659 whole entry, looked up): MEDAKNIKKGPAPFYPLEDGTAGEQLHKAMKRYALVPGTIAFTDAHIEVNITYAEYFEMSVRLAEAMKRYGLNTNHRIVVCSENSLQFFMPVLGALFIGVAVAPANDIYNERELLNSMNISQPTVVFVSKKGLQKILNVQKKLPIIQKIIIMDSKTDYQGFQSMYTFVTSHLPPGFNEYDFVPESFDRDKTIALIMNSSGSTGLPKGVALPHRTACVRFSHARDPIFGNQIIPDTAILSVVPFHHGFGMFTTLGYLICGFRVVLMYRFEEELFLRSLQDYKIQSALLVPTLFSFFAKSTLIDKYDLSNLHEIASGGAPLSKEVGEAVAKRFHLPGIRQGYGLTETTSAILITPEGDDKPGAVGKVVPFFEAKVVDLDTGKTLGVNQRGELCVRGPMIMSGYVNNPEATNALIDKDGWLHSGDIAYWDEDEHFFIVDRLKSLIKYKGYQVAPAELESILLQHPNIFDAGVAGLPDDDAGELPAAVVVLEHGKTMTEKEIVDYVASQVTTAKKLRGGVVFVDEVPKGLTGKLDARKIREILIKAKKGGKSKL
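Biochemical qHTS of compounds, final roughly 60 µM downward over six points, against 10 nM purified firefly luciferase using Km concentrations of substrates (10 uM D-luciferin, 10 uM ATP) in Tris acetate pH 7.5 buffer; luminescence output.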
Rab9 promoter act – qHTS Assay for Rab9 Promoter Activators. Huh7 Rab9 promoter-luciferase reporter, luminescence, 24 h. Potency, µM (titrated, usually from 9.22 µM), for inactives: at the top dose activation, negative = inhibition, most hits filed as activators. actives 2.8% (n = 320,000). AID 485297, 2010; further: % of control where 0% means no effect; nearly all actives have a fitted effect of over 60% in size
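Promoter activation is measured as luciferase luminescence in Huh7 cells stably transfected with a Rab9 promoter–luciferase construct, following 24 h compound exposure at 37 °C and 10 min reagent incubation at ambient temperature.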
SMN2 splice up – qHTS Assay for Enhancers of SMN2 Splice Variant Expression. actives 2.8% (n = 210,000). AID 1458, 2008. HEK293 SMN2-luciferase splicing reporter, luminescence, 30-36 h. Potency, µM (titrated, usually from 46.1 µM), without a hit: at the top dose activity change, positive = activation, usual class: activators; further: % of control where 0% means no effect; nearly all actives have a fitted effect of over 55% in size
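HEK293 cells carry an SMN2 […]–luciferase reporter in which exon 7 inclusion puts luciferase in frame. Cells were plated 10-12 h before compound addition, then incubated 30-36 h at 37C. ONE-Glo luminescence was read; sodium butyrate at 4.5 mM final served as control.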
uPA generation – qHTS for Inhibitors of Cell Surface uPA Generation; Potency, µM (top dose mostly 38.3 µM), for inactives: at the top dose activity change, negative = inhibition, actives largely listed as inhibitors; cell surface uPA generation assay, qHTS; actives 0.31% (n = 330,000); AID 540303, 2011; active means well fitted inhibition curve with a large enough effect; inconclusive means small, poorly fitted or top-dose-only effect; inactive means no such curve, though single readings can be large or run the other way; tested in mouse RAW 264.7 cells; further: on the % scale 0 is the no-effect control and ±100 the full control effect; nearly all actives have a fitted effect of over 55% in size
ELG1 genotoxic – qHTS screen for small molecules that induce genotoxicity in human embryonic kidney (HEK293T) cells expressing luciferase-tagged ELG1 | HEK293T ELG1-luciferase reporter, luminescence, 16 h | Potency, µM (titrated, usually from 46 µM), for inactives: at the highest dose activity change, positive = activation, usual class: activators | actives 1.3% (n = 330,000); further: % of control where 0% means no effect; nearly all actives have a fitted effect of over 60% in size
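Step 1: seed 2,000 HEK293T ELG1-luciferase cells per well. Step 2: add compound or DMSO, incubate 16 hr at 37 °C. Step 3: ONE-Glo, 30 min at room temperature, read luminescence.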
NPC1 prom act – qHTS Assay for NPC1 Promoter Activators; Huh7 NPC1 promoter luciferase reporter, 24 h; Potency, µM (series often up to 9.22 µM), inactives show at the highest dose activation, usual class: activators; actives 2.4% (n = 320,000); AID 485313, 2010; further: % of control where 0% means no effect; nearly all actives have a fitted effect of over 60% in size
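Luciferase expression driven by the NPC1 promoter was measured in stably transfected Huh7 cells after a 24 h compound incubation, using a luciferase reagent and a luminescence read.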
* marks the source's active call; other numbers are inactive results; ? = inconclusive; . = not tested or not shown; [ ] = another dose, or the depositor's remark. Compounds with a hit are over-represented: about 7.3% of the library has one in this group of screens. Unless noted, the call rests on the fitted dose curve; in most records, active means well fitted curve in the direction sought with a large enough effect; inconclusive means small, poorly fitted or top-dose-only effect, or another doubt; inactive means no such curve, though single readings can be large; an effect the other way counts as inactive or inconclusive. Potency means the concentration at half of the fitted maximal effect.

SMILES	FLuc counter	Rab9 promoter act	SMN2 splice up	uPA generation	ELG1 genotoxic	NPC1 prom act
CC(C)N(CCC(=O)c1ccc2ccccc2c1)Cc1ccccc1	-18%	-41%[46.1 µM]	6%	3.2µM*	-5%	-34%[46.1 µM]
Cc1ccc(CCNC(=O)C2CC(=O)N(CCc3ccc(C)cc3)C2)cc1 (stereo not given)	4%	.	.	.	.	.
COc1ccc2cc(-c3cc(C(=O)OCC(=O)Nc4c(C)n(C)n(-c5ccccc5)c4=O)c4ccccc4n3)ccc2c1	0.13µM*	?	2µM*	-9%	2%	?
CC(=O)c1ccc(NC(=O)CCc2c(C)nn(-c3ccc(N4CCOCC4)nn3)c2C)cc1	17µM*	?	.	0%	1%[9.26 µM]	?
O=C(Nc1ccccc1Cl)c1cccc(COc2cc(Cl)ccc2Cl)c1	?	4µM*	6.3µM*	3%	?	2.2µM*
CCN(CC)c1ccc(N=Cc2ccc(N(CC)CC)cc2O)cc1	-11%	-2%	24%	?	-16%	6%
COc1cccc2cc(-c3cn4ccc(C)cc4n3)c(=O)oc12	.	.	.	-26%	.	.
COc1cc2c(cc1OC)C(C)N(C(=O)c1c(C)noc1C)CC2 (stereo not given)	-1%	-4%	.	5µM*	3%	-3%
COc1ncccc1-c1nnn(-c2ccc(Cl)c(Cl)c2)n1	4.8µM*	3.2µM*	.	0%	?	2.8µM*
O=C(O)c1sc2cc(C(F)(F)F)cnc2c1-c1cccs1	11µM*	-10%	6%	1%	-8%	2%
Cc1ccc2nc(-c3cccc(S(=O)(=O)N4CCCC4)c3)cn2c1	6.7µM*	0%	.	-20%	7%	-1%
Cc1cc(C)cc(NC(=O)COc2cccc3c(=O)n(C)ccc23)c1	2%	.	.	.	.	.
COc1cccc(CNc2nc3ccccc3n2C)c1O	9.5µM*	1.8µM*	.	3%	9.2µM*	1µM*
Cc1cc2c(cc3c(SCc4ccc(Cl)cc4)nncn32)o1	2%	.	.	.	.	.
O=C(NCc1ccc(F)cc1)c1nc(-c2cccs2)no1	-6%	-2%	9%	-8%	3%	0%
O=C(Nc1ccc(-c2cn3ccsc3n2)cc1)C1CC1	2.7µM*	1.6µM*	?	-16%	?	2.2µM*
CCOC(=O)c1cnc(NCc2ccc(OC)cc2OC)c2ccccc12	-8%	.	.	.	.	.
CCCCC/C=C\C/C=C\CCCCCCCC(=O)O[C@@H](CO)COC(=O)CCCCCCCCCCCCCCCCC	.	.	-3%	.	.	.
Cc1ccc(-c2n[nH]c(=S)n2/N=C/c2c(C)[nH]n(-c3ccccc3)c2=O)cc1	12µM*	1%	-28%	-5%	-1%	-2%
O=C(COC(=O)c1cnc(Cl)c(Cl)c1)NC1CC1	.	.	.	-13%	-2%	.
COc1ccc(/C=N/NC(=O)c2nc(-c3ccccc3)n(-c3ccccc3)n2)cc1	15µM*	-7%	4%	7%	-2%	-5%
CCc1cccc(C)c1NC(=O)C1C2CCC(O2)C1C(=O)O (stereo not given)	0%	-6%	7%	-4%	-4%	1%
Cc1ccc(/C=C2/Sc3ccc(C(=O)N4CCN(c5ccccn5)CC4)cc3NC2=O)cc1	13µM*	-2%	.	6%	-4%	-5%
O=C(CSc1ccc2nnc(CCNC(=O)c3ccccc3)n2n1)Nc1ccccc1	-2%	1%	-17%	2%	2%	-3%
COc1ccccc1OCC(=O)Nc1ccccn1	3.4µM*	3.2µM*	.	-14%	2.1µM*	?
SMILES	FLuc counter	Rab9 promoter act	SMN2 splice up	uPA generation	ELG1 genotoxic	NPC1 prom act
CC(=O)Nc1cc(C(=O)OCC(=O)c2ccc(Cl)cc2Cl)ccc1C	2.4µM*	2%	-7%	.	-1%	-3%
CCOC(=O)c1cc2c(nc1NC(=S)NCc1ccccc1)CCCC2	?	?	11µM*	2%	?	?
O=C(Nc1cccnc1)c1ccc(C(=O)Nc2cccnc2)cc1	-1%	0%	.	0%	0%	-2%
Cc1ccc(C)n1-c1ccc(NC(=O)c2ccccc2)cc1	8.5µM*	?	11µM*	-10%	?	28%
COc1ccc(-n2cc(-c3ccccc3)nc2SCC(=O)Nc2ccccc2)cc1Cl	2%	.	.	.	.	.
c1ccc(-c2noc(-c3ccccc3-c3ccccc3)n2)cc1	-14%	-5%	-11%	4%	0%	-2%
CCCNC(=O)c1ccc(S(=O)(=O)c2ccc(OC)cc2)c([N+](=O)[O-])c1	-1%	-5%	.	-14%	-10%	-3%
Cc1ccc(NC(=O)CSc2nnc(-c3ccncc3)n2C)cc1S(=O)(=O)N1CCOCC1	0%	-1%	9%	-1%	0%	-6%
COc1ccc2c(c1)CCc1sc(NC(=O)c3ccco3)nc1-2	21µM*	?	10%	4%	?	25%
Cc1ccc(C(=O)Nc2ccc(Br)cc2)cc1S(=O)(=O)NCc1ccccc1	-13%	.	-44%	.	.	.
COc1ccc(-c2cn3cccnc3n2)cc1NC(=O)Nc1ccc(Cl)cc1	6µM*	.	.	.	.	.
O=C(Nc1nc(-c2ccccc2Cl)cs1)c1cccnc1	-14%	2%	-92%	.	12%	1%
O=C(O)c1ccc(NC(=O)c2ccc3c(c2)C(=O)N(c2ccccc2)C3=O)cc1	15µM*	0%	.	2%	3%	-2%
Cn1ncc2c(N3CCN(c4ccc(F)cc4)CC3)ncnc21	1%	.	.	.	.	.
Cc1cccc(C(=O)NNC(=O)c2ccccc2O)c1	21µM*	?	.	-20%	?	3.2µM*
Oc1ccccc1CNc1ccc(Br)cn1	9.5µM*	?	?	-5%	-2%	?
CN(C)c1ccc(C(=O)OCC(=O)N2CCCCCC2)cc1	?	3.5µM*	22%	1%	11%	?
c1ccc(-c2ccc(CNC3CC3)cc2)cc1	?	?	.	4%	2%	0%
Cc1ccccc1CN1c2ccccc2-c2nc(SCC(=O)NCCc3ccccc3)ncc2S1(=O)=O	1%	.	.	.	.	.
CCCN1C(=O)/C(=C/c2ccc(OCc3ccc(C(=O)O)cc3)c(OC)c2)NC1=S	.	.	.	0%	.	.
Cn1c(COc2ccccc2)nc2ccccc21	15µM*	?	.	0%	?	4µM*

Screening data as filed in PubChem BioAssay.
